{"source": "PubChem BioAssay (Tox21)", "note": "Values without a mark were called inactive. The call rests on the fitted dose curve; in most records, active means well fitted cell-killing curve with a large enough effect in the repeat runs; inconclusive means weak or mixed curves, or effect the other way; inactive means flat fitted curve, though single readings scatter. On the % scale 0 is the no-effect control and ±100 the full control effect.", "data": [{"assay": "qHTS assay to identify small molecule HDAC inhibitors - cell viability counter screen (AID 1259365); further: nearly all actives have a fitted effect of over 50% in size", "details": "HCT-116 viability, CellTiter-Glo ATP luminescence, 2 h; series mostly up to 92.4 µM; activity change, negative = cytotoxicity: at the top concentration", "excerpt": "U.S. Tox21 Program National Center for Advancing Translational Sciences [NCATS] NIH Chemical Genomics Center [NCGC] U.S. Environmental Protection Agency [EPA] National Institutes of Environmental Health Sciences [NIEHS] National Toxicology Program [NTP] U.S. Food and Drug Administration [FDA] Tox21 Assay Overview: Histone deacetylases (HDACs) are a group of epigenetic enzymes that regulate gene expression by histone deacetylation. HDACs are capable of introducing epigenetic modifications and such aberrations contribute to the onset and progression of several human diseases, thus making HDACs a popular therapeutic target. For identifying endogenous class I/II HDAC inhibitors a homogenous, luminogenic HDAC I/II cell based assay was used to measure the relative activity of class I and II HDACs from cells. Wild type HCT-116 cells were used to screen Tox21 compound libraries for identifying class I/II HDAC inhibitors.\nTox21 Assay Protocol Summary: HCT-116 cells were dispensed at 1,500 per well in 5uL of culture medium into white solid bottom 1536-well plates (Greiner Bio-One, Monroe, NC) using a Multidrop Combi (Thermo Scientific, Waltham, MA) dispenser. The assay plates were incubated at 37 C and 5% CO2 for an overnight, and then 23nL of compounds dissolved in DMSO and positive control were transferred using a Pintool station (Wako, San Diego, CA). The assay plates were incubated at 37C and 5% CO2 for 2hr. After compound treatment, 4uL of CellTiter-Glo reagent (Promega Corporation, Madison, WI) was added to each well of the assay plates using Flying Reagent Dispenser (FRD, Aurora Discovery, San Diego, CA) and incubated the assay plates at room temperature for 30min. The luminescence signal was quantified using a ViewLux plate reader (Perkin Elmer, Shelton, CT).", "values": [{"smiles": "CC1=NN(c2ccc(S(=O)(=O)O)cc2)C(=O)C1", "activity change, negative = cytotoxicity": "3.63%"}, {"smiles": "CC(=O)O[Si](C)(OC(C)=O)OC(C)=O", "activity change, negative = cytotoxicity": "1.44%"}, {"smiles": "CCCCCCC1(C)CCC(=O)O1", "note": "(stereo not given)", "activity change, negative = cytotoxicity": "-4.36%"}, {"smiles": "O/N=C/C=N/O", "activity change, negative = cytotoxicity": "0.37%"}, {"smiles": "CCC[C@@H]1C[C@@H](C(=O)N[C@@H]([C@H]2O[C@H](SC)[C@H](O)[C@@H](O)[C@H]2O)[C@@H](C)O)N(C)C1", "activity change, negative = cytotoxicity": "-1.33% [at 42.5 µM]"}, {"smiles": "Cc1cc(-c2ccccc2)nnc1NCCN1CCOCC1", "activity change, negative = cytotoxicity": "2.87% [at 42.5 µM]"}, {"smiles": "COc1ccc2c(c1)c1c3n2CCN(C)C3=NCC1", "activity change, negative = cytotoxicity": "-0.115% [at 42.5 µM]"}, {"smiles": "ONc1ccccc1", "activity change, negative = cytotoxicity": "1.89%"}, {"smiles": "N#Cc1cscn1", "activity change, negative = cytotoxicity": "-2.65%"}, {"smiles": "C=Cc1ccc(C(C)(C)C)cc1", "activity change, negative = cytotoxicity": "0.855%"}, {"smiles": "Cc1ccnc(N)c1", "activity change, negative = cytotoxicity": "-0.55%"}, {"smiles": "C=CCCCCCCCC", "activity change, negative = cytotoxicity": "-2.08%"}, {"smiles": "CC/C(C)=N\\O[Si](C)(O/N=C(\\C)CC)O/N=C(\\C)CC", "activity change, negative = cytotoxicity": "3.73%"}, {"smiles": "CCC(=O)CC", "activity change, negative = cytotoxicity": "-1.88%"}, {"smiles": "CCCSSCCC", "activity change, negative = cytotoxicity": "-0.664%"}, {"smiles": "O=C(CCCl)NCCc1ccccc1", "activity change, negative = cytotoxicity": "5.23% [at 42.5 µM]"}, {"smiles": "CC/C=C\\CCOC(=O)c1ccccc1O", "activity change, negative = cytotoxicity": "-8.25%"}, {"smiles": "CCCCCCCCCOC(=O)CCCCC(=O)OCCCCCCC", "activity change, negative = cytotoxicity": "-2.34%"}, {"smiles": "CC(C)CCOC(=O)c1ccccc1", "activity change, negative = cytotoxicity": "-3.07%"}, {"smiles": "CC1(C)Cc2cccc(N)c2O1", "activity change, negative = cytotoxicity": "-2.98%"}, {"smiles": "CC(Oc1cc(Cl)ccc1Cl)C(=O)O", "note": "(stereo not given)", "activity change, negative = cytotoxicity": "5.67%"}, {"smiles": "CC(S)C(C)S", "note": "(stereo not given)", "activity change, negative = cytotoxicity": "-1.28%"}, {"smiles": "Cc1ccc(C(=O)O)cc1[N+](=O)[O-]", "activity change, negative = cytotoxicity": "-0.207%"}, {"smiles": "COC(=O)CCCCC(CCSS/C(CCO)=C(\\C)N(C=O)Cc1cnc(C)nc1N)SC(C)=O", "note": "(stereo not given)", "activity change, negative = cytotoxicity": "2.08% [at 42.5 µM]"}, {"smiles": "CC1=C(C(=O)O)N2C(=O)[C@@H](NC(=O)[C@H](N)c3ccccc3)[C@H]2SC1", "activity change, negative = cytotoxicity": "2.79% [at 42.5 µM]"}, {"smiles": "CC1(C)Oc2ccc(C#N)cc2[C@@H](N2CCCC2=O)[C@@H]1O", "activity change, negative = cytotoxicity": "-1.12% [at 42.5 µM]"}, {"smiles": "CC12CCC(C1)C(C)(C)C2O", "note": "(stereo not given)", "activity change, negative = cytotoxicity": "2.48%"}, {"smiles": "Cc1ncc([N+](=O)[O-])n1CC(C)O", "note": "(stereo not given)", "activity change, negative = cytotoxicity": "5.25% [at 42.5 µM]"}, {"smiles": "CCN1CCCC1CN", "note": "(stereo not given)", "activity change, negative = cytotoxicity": "1.35% [at 42.5 µM]"}, {"smiles": "CCOc1cccc(N)c1", "activity change, negative = cytotoxicity": "1.08%"}, {"smiles": "CC(C)COC(=O)c1ccccc1", "activity change, negative = cytotoxicity": "-0.275%"}, {"smiles": "CC(=O)OC1CCCCC1C(C)(C)C", "note": "(stereo not given)", "activity change, negative = cytotoxicity": "11.5%"}, {"smiles": "C[C@]12CCC(=O)C=C1CC[C@H]1[C@@H]3CC[C@](O)(C(=O)CO)[C@@]3(C)C[C@H](O)[C@@]12F", "activity change, negative = cytotoxicity": "0.126% [at 42.5 µM]"}, {"smiles": "CCO[Si](CC)(OCC)OCC", "activity change, negative = cytotoxicity": "-2.05%"}, {"smiles": "Cc1c(Cl)cccc1Cl", "activity change, negative = cytotoxicity": "-0.113%"}, {"smiles": "O=C(O)[C@H](O)c1ccccc1", "activity change, negative = cytotoxicity": "1.19% [at 42.5 µM]"}, {"smiles": "CCC(=O)c1c(O)cc(O)cc1O", "activity change, negative = cytotoxicity": "3.04% [at 42.5 µM]"}, {"smiles": "CC(C)C[C@@H]1[C@H](c2ccccc2)OC(=O)N1CCCN1CCCCCC1", "activity change, negative = cytotoxicity": "0.241% [at 42.5 µM]"}, {"smiles": "CC1(C)[C@H]2CC[C@](C)(C2)[C@H]1O", "activity change, negative = cytotoxicity": "0.229%"}, {"smiles": "CC(=O)OCC(=O)Nc1cc(C#N)cc(NC(=O)COC(C)=O)c1Cl", "activity change, negative = cytotoxicity": "1.79% [at 42.5 µM]"}]}]}
